# Measured values: the supplement of paper PMC5407854, “Inhibitor of ppGalNAc-T3-mediated O-glycosylation blocks cancer cell invasiveness and lowers FGF23 levels” (eLife, 2017)
# Over roughly 1,700 compounds, “T3 sensor activation Q score (MG/GFP ratio z-score vs DMSO controls)” has its median near 0.25; the highest 2% begin near 1.9. The sample as a whole holds a higher share of the highest values than the screen did.
# Tested on: ppGalNAc-T3 sensor
# Assay: T3 sensor activation Q score (MG/GFP ratio z-score vs DMSO controls) (SD units); higher = more sensor activation (inhibition of ppGalNAc-T3 glycosylation)
# Conditions: HEK293 sensor cells; 10 µM; 6 h
# Experimental: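 Cells were treated with compound at 10 uM for 6 h, then MG/GFP ratio was read by flow cytometry (10,000 cells per well, duplicate wells). Q = (R - R_neg)/SD_neg relative to DMSO vehicle controls; the signal rises when the glycosyltransferase is inhibited.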
row,SMILES,T3 sensor activation Q score
1,Nc1ccc2c(c1)Cc1cc(Cl)c(Cl)cc1-2,-0.65
2,N#CC1=C2CCCCC2(O)NC1=O (configuration not stated),-0.45
3,Cc1cnc(SCc2ccc(Cl)cc2Cl)[nH]c1=O,-0.3
4,O=C(Nc1ccc(Nc2ccncc2)cc1)c1ccc(Nc2ccnc3ccc([N+](=O)[O-])cc23)cc1,9.85
5,OCc1ncccc1O,-0.75
6,CC(=O)[C@@]1(O)[C@H](C)C[C@H]2[C@@H]3C=C(C)C4=Cc5c(cnn5-c5ccccc5)C[C@]4(C)[C@H]3[C@@H](O)C[C@@]21C,5
7,Nc1nc(Nc2ccccc2)n[nH]1,-0.55
8,Cc1nnc2nc(N)[nH]n2c1=O,-1.2
9,NC(N)=Nc1ccc(N=C(N)N)cc1,0.3
10,CCOC(=O)c1nn(C)c2[nH]c(=O)n(C)c(=O)c12,0.15
11,CC1(C)CC(Nc2ccc(Nc3ccccc3)cc2)CC(C)(C)N1,1.85
12,Cc1ccncc1C(N)=O,1.9
13,NCCN1CCNCC1,1.85
14,NC(=O)c1cc2c3ccccc3ccn2c1-c1ccccc1,2.95
15,c1ccc(-c2nnc3nc(N4CCCCC4)nc(N4CCCCC4)n23)cc1,1.3
16,CCCNC(=O)c1ccc(S(N)(=O)=O)cc1,0.65
17,C=CCNC(=S)N1CCN(c2ccccc2Cl)CC1,-0.25
18,CCOC(=O)c1cc(OCC)c2c(ccc3ccccc32)n1,1.85
19,C#Cc1cccc(Nc2ncnc3cc(OCCOC)c(OCCOC)cc23)c1,2.15
20,O=c1[nH]cnc2c1ncn2Cc1ccc([N+](=O)[O-])cc1,0.15
21,COc1cc2c(Nc3ccc(Br)cc3F)ncnc2cc1OCC1CCN(C)CC1,2.1

row,SMILES,T3 sensor activation Q score
1,C=CCNC(=S)Nc1c(N)n(C)c(=O)n(C)c1=O,0.75
2,COc1cc(Cl)c(CC(=O)c2c[nH]c3ccccc23)cc1OC,1.05
3,COc1cc(Nc2c(C#N)cnc3cc(OCCCN4CCN(C)CC4)c(OC)cc23)c(Cl)cc1Cl,1
4,ClCC(CNCc1ccccc1)c1ccccc1 (configuration not stated),0.35
5,CCCN(CCC)CC(=O)N1CC(=O)Nc2ccccc21,0.55
6,OCCCCc1nccc2c1[nH]c1ccccc12,1
7,O=C1CSC(c2cccs2)N1c1nncs1 (configuration not stated),0.05
8,Cc1nc2ccccc2nc1NS(=O)(=O)c1ccc(N)cc1,-0.1
9,CN=C1C=C/C(=N/N=c2/ccn(O)cc2C)C=C1C,0.15
10,CC(=NO)C1CC(CC(=O)O)C1(C)C (configuration not stated),-0.55
11,O=C1c2ccccc2NC(c2cc(Cl)cc(Cl)c2O)N1CCc1ccccn1 (configuration not stated),0.55
12,Nc1ccc(NC(=O)c2ccc(C(=O)Nc3ccc(N)cc3)cc2)cc1,1.05
13,NS(=O)(=O)c1ccc(NC(=S)NC(=O)c2ccco2)cc1,1
14,CCOC(=O)/C=C/c1nc(C(=O)OCC)c(C)c(=O)[nH]1,1.9
15,c1ccc(N=NN2CCOCC2)cc1,-0.75
16,O=C1N=NC2=C1c1c3ccccc3c(O)n1CC2,1.7
17,Cn1c(=O)c2c(nc(OCCc3ccccc3)n2C)n(C)c1=O,1.6
18,c1ccc(-c2nc[nH]c2-c2ccccc2)cc1,0.1
19,CCOC(=O)Nc1cc2c(c(N)n1)N=C(c1ccccc1)CN2,4
20,O=C(Nc1ccc(O)c(C(=O)O)c1)Oc1ccccc1,0.9
21,CCOC(=O)Nc1c(Cl)n(C)c(=O)n(C)c1=O,1.75

row,SMILES,T3 sensor activation Q score
1,NC(=O)CCC(C(=O)O)N1C(=O)c2ccc(O)cc2C1=O (configuration not stated),-0.1
2,CCCCOc1ccc(N=Nc2ccc(N)nc2N)cn1,1.7
3,Cn1c(=O)c2c(nc(N3CCCCC3)n2C)n(C)c1=O,-0.65
4,CCCSc1ncnc2[nH]ncc12,1.45
5,CCCCCCCC1(C)NC(=O)NC1=O (configuration not stated),-1.9
6,CC(=O)Nc1ccc2cc3ccc(NC(C)=O)cc3nc2c1,0.2
7,COc1ccc(Br)c2c1C(=O)CC2,-1.4
8,Clc1ncnc2[nH]ccc12,-0.05
9,O=c1cc(-c2ccccc2)nc2cc(-c3ccco3)[nH]n12,0.35
10,CC(C)(C)N1CC(OC(N)=O)C1,1.65
11,CCOC(=O)Nc1csnn1,-0.7
12,Cc1cccc(C)c1NC(=O)Nc1ccc(S(N)(=O)=O)cc1,1.6
13,c1ccc2[nH]c(CCCCCc3nc4ccccc4[nH]3)nc2c1,-0.5
14,C=CCNC(=S)NCC,1.9
15,C1CCc2nc3c(nc2C1)CCCC3,-0.2
16,Nc1c(Cl)ncnc1NCCO,0.55
17,Cc1ccc(-n2nnnc2-c2cccnc2)cc1,-0.15
18,O=C(O)CSc1nc2ccccc2s1,-0.1
19,C#CCOCC1CN(c2ccccc2)C(=O)O1 (configuration not stated),1.9
20,Oc1c(N=Nc2nn[nH]n2)ccc2ccccc12,1.25
